This is an account of results in PubChem BioAssay (EPA / NIEHS).

Molecules are shown by their SMILES. “And” between values parts separate entries of the source, which are not always exact repeats. Equal values may be shown once. Results filed as inconclusive are left out. The source holds several records for some structures; these can differ, active in one and inactive in another. The source made the active and inactive calls. Rule for the calls: active = hit-call score of the fitted dose curve at least 0.9, where 1 is the maximum; inconclusive = response in the unintended direction; inactive = score below 0.9.

Assay [1] concerns the target human Peroxisome Proliferator-activated Receptor alpha (PPARa), PPARA (gene 5465) (UniProt Q07869). Put plainly: NVS_NR_hPPARa: NovaScreen (NVS) Nuclear Receptor Binding Assay for human Peroxisome Proliferator-activated Receptor alpha (PPARa) (AID 2283359).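 Note: activity means loss of TR-FRET signal versus DMSO baseline.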 In outline: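 One-hour incubation, cell-free extracted protein, TR-FRET binding readout; signal loss vs DMSO scored. Screen: 25 uM duplicates, confirmatory dose series for actives.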

For assay [2], the target named is Glucocorticoid receptor (Homo sapiens) (UniProt P04150). Briefly: NVS_NR_hGR: NovaScreen (NVS) Nuclear Receptor Binding Assay for human Glucocorticoid Receptor (GR) (AID 2283363).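 For AC50: activity is loss of specific radioligand binding signal relative to DMSO.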 In outline: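 Single-readout cell-free binding: radioligand plus extracted receptor, 16-hour dosing, filter radiodetection; 25 uM duplicate primary, concentration series secondary.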
Chain of Glucocorticoid receptor (Homo sapiens) (P04150 whole entry, looked up): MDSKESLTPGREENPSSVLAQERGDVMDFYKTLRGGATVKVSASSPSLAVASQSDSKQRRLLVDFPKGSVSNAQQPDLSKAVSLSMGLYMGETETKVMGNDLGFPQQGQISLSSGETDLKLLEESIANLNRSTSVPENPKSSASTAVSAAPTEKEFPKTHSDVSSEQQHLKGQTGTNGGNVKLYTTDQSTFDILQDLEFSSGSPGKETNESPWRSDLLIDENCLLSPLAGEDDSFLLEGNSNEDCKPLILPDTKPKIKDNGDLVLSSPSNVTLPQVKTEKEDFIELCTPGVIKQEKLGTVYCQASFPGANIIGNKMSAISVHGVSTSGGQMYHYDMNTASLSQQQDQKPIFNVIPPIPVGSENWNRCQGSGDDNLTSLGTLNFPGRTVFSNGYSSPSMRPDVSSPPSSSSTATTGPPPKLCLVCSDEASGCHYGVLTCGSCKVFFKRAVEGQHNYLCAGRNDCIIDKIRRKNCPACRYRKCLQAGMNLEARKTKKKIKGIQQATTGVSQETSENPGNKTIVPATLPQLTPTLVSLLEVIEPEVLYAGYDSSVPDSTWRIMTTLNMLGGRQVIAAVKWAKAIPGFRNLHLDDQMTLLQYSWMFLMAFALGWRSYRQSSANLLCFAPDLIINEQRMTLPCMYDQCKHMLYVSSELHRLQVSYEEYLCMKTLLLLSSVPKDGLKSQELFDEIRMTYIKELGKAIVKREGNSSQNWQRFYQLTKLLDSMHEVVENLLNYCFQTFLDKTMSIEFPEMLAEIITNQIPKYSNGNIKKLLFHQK
For assay [3], the target named is human Adenosine Transporter (Adot), SLC29A1 (gene 2030) (UniProt Q99808). Briefly: NVS_TR_hAdoT: NovaScreen (NVS) Transporter Assay for human Adenosine Transporter (Adot) (AID 2283368). In outline:
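Binding displacement on U937 extracted protein, read 1 h post-dose by filtration and scintillation counting. Primary duplicate test at 25 uM, then singleton concentration series with 50 uM top; DMSO baseline.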

Assay [4] has as its target Nuclear receptor subfamily 1 group I member 2 (Homo sapiens) (UniProt O75469). Briefly: NVS_NR_hPXR: NovaScreen (NVS) Nuclear Receptor Binding Assay for human Pregnane X Receptor (PXR) (AID 2283365).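 Note: a drop in FRET signal versus DMSO baseline means the compound binds.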 A digest of the protocol:
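TR-FRET signal read at 2 h in a cell-free human PXR binding format. DMSO served as negative control and baseline; activity scored as signal loss. Single-concentration duplicate screen (25 uM), then concentration-response follow-up.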

The subject of assay [5] is guinea pig Dopamine Transporter (DAT), gene 100714898. Briefly: NVS_TR_gDAT: NovaScreen (NVS) Transporter Assay for guinea pig Dopamine Transporter (DAT) (AID 2283369).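 Note: active compounds lower bound radioligand signal relative to DMSO.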 A digest of the protocol: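 Cell-free striatal membrane prep (guinea pig), 2 h exposure, filtration + scintillation readout of radioligand binding. Single-point 25 uM duplicate; actives rerun singleton, top conc 50 uM.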

In assay [6] the target is Retinoic acid receptor alpha (Homo sapiens) (UniProt P10276). Briefly: NVS_NR_hRARa_Agonist: NovaScreen (NVS) Nuclear Receptor Binding Assay for human Retinoic Acid Alpha Receptor Agonism (RAR) (AID 2283361). A digest of the protocol:
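Compounds screened at 25 uM, duplicate, then in concentration series if active. Detection: TR-FRET gain of signal versus DMSO after 2 h with cell-free extracted RARα.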

The target in assay [7] is rat Androgen Receptor (AR), Ar (gene 24208) (UniProt P15207). Briefly: NVS_NR_rAR: NovaScreen (NVS) Nuclear Receptor Binding Assay for rat Androgen Receptor (AR) (AID 2283366). A digest of the protocol:
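Actives from a duplicate single-concentration (25 uM) primary run went on to concentration series. Displacement of radioligand was counted by filtration and scintillation, 18 h post-dose, using prostate extracts from testosterone-pretreated rats, with DMSO as baseline.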

Assay [8] has as its target guinea pig Sigma Receptor, Non-selective Binding, SIGMAR1 (gene 100135589) (UniProt Q60492). Briefly: NVS_OR_gSIGMA_NonSelective: NovaScreen (NVS) Nuclear Receptor Binding Assay for guinea pig Sigma Receptor, Non-selective Binding (AID 2283367). A digest of the protocol:
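Test chemicals were screened in duplicate at 25 uM, then in concentration series if active, against radioligand binding to guinea pig brain membranes; filtration and scintillation counting at 1 h measured remaining bound ligand.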

For assay [9], the target named is Retinoic acid receptor alpha (Homo sapiens) (UniProt P10276). Put plainly: NVS_NR_hRAR_Antagonist: NovaScreen (NVS) Nuclear Receptor Binding Assay for human Retinoic Acid Alpha Receptor Antagonism (RAR) (AID 2283358). In outline: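 Chemicals were first tested in duplicate at 25 uM, then actives in concentration series, in a cell-free TR-FRET antagonist binding format. Measurements were taken 2 hours after dosing and loss of signal was evaluated against DMSO controls.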
Chain of Retinoic acid receptor alpha (Homo sapiens) (P10276 whole entry, looked up): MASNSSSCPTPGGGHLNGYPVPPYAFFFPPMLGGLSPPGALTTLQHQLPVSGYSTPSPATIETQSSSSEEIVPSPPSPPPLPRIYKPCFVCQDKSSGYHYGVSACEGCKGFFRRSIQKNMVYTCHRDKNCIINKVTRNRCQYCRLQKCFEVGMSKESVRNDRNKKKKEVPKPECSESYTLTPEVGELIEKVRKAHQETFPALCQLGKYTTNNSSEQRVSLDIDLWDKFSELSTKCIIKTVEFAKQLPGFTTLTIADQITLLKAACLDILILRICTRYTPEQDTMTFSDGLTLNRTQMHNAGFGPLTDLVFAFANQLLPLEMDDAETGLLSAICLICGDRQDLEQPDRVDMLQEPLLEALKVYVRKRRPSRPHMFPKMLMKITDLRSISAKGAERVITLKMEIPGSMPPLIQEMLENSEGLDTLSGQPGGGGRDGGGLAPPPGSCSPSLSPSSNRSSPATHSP

Assay [10] concerns the target human Thyroid Receptor Alpha (TRa), THRA (gene 7067) (UniProt P10827). Briefly: NVS_NR_hTRa_Antagonist: NovaScreen (NVS) Nuclear Receptor Binding Assay for human Thyroid Receptor Alpha Antagonism (TRa) (AID 2283362).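 Note: activity is loss of signal relative to DMSO baseline.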 In outline: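 AlphaLISA chemiluminescent immunoassay readout, taken 1 h post-dosing in a cell-free system with extracted protein. Activity was scored as signal loss against DMSO negative control, from duplicate single-concentration (25 uM) testing followed by concentration-response follow-up.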

Chain of guinea pig Sigma Receptor, Non-selective Binding, SIGMAR1 (gene 100135589) (Q60492 whole entry, looked up): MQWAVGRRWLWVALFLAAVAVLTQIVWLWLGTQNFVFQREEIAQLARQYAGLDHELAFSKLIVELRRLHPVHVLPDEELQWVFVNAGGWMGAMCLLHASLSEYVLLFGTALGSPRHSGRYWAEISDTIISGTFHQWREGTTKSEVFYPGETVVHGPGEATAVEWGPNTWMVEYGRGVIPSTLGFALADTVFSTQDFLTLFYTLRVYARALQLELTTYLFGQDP
Chain of human Peroxisome Proliferator-activated Receptor alpha (PPARa), PPARA (gene 5465) (Q07869 whole entry, looked up): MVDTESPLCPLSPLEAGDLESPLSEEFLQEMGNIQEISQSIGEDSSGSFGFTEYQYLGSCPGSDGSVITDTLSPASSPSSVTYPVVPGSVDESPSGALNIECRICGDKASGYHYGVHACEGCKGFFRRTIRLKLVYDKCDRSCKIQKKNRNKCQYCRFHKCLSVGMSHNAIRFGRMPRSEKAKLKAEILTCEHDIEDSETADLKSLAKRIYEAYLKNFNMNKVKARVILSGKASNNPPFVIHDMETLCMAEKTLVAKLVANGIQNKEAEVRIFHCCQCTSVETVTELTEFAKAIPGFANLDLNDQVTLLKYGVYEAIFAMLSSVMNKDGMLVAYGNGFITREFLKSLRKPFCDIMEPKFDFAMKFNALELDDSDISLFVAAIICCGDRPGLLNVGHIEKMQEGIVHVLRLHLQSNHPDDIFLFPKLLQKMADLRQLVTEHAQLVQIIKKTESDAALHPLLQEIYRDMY
Chain of rat Androgen Receptor (AR), Ar (gene 24208) (P15207 whole entry, looked up): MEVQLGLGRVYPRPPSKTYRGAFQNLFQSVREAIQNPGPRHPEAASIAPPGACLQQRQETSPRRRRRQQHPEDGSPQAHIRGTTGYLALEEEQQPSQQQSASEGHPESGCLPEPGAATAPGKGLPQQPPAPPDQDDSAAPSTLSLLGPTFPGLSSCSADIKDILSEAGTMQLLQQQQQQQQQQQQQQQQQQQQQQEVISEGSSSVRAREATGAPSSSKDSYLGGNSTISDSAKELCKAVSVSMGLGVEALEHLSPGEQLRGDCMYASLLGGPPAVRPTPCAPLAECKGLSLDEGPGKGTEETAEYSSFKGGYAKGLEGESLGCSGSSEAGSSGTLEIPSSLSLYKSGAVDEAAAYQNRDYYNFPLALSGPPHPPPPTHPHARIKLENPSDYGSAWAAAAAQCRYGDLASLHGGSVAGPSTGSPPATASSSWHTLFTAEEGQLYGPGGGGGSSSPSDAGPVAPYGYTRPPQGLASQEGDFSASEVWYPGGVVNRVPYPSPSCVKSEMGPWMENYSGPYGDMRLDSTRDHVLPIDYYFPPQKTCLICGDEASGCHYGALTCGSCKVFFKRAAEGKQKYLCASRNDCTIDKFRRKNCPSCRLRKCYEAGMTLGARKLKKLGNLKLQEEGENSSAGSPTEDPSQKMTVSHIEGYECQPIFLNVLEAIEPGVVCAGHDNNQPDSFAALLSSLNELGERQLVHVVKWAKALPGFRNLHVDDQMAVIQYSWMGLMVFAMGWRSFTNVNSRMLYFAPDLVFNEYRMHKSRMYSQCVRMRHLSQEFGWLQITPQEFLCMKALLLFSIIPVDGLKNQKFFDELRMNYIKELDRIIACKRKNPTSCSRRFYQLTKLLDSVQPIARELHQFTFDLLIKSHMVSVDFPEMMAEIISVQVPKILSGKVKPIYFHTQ
Chain of human Thyroid Receptor Alpha (TRa), THRA (gene 7067) (P10827 whole entry, looked up): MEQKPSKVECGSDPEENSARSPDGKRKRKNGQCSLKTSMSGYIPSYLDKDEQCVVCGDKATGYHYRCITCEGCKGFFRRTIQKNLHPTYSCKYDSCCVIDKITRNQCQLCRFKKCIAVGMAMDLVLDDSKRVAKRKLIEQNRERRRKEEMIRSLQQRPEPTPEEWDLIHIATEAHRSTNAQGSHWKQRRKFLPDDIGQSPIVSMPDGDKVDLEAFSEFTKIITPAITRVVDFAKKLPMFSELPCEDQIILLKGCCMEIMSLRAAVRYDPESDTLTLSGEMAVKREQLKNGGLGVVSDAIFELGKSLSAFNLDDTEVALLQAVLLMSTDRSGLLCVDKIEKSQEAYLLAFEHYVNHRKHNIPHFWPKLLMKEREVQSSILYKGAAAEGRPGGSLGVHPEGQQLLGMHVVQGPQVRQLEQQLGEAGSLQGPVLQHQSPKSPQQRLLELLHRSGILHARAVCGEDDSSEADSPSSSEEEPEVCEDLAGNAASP
Chain of Nuclear receptor subfamily 1 group I member 2 (Homo sapiens) (O75469 whole entry, looked up): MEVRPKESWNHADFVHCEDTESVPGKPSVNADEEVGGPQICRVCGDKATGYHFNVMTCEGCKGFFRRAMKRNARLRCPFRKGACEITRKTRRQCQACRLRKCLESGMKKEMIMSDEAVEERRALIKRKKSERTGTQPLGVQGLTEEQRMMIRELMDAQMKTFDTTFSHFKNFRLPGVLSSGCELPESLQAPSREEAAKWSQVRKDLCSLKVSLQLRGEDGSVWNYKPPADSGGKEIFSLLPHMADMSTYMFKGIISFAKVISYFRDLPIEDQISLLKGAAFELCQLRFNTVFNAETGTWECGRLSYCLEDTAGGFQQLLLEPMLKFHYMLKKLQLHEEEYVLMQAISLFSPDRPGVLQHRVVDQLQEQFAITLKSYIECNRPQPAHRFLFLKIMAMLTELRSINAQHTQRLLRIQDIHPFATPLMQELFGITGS
Chain of human Adenosine Transporter (Adot), SLC29A1 (gene 2030) (Q99808 whole entry, looked up): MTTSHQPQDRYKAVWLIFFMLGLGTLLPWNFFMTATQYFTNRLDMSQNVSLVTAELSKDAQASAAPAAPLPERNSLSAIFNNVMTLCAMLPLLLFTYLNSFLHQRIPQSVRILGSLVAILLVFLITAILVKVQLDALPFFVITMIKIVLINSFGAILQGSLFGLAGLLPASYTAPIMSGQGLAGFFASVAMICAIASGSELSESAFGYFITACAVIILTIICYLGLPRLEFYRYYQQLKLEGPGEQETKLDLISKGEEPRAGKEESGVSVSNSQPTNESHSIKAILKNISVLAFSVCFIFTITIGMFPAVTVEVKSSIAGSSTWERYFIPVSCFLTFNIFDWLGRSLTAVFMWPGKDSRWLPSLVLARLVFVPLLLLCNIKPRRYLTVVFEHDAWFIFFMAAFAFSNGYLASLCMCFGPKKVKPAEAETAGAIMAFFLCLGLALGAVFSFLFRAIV

Take `CC(C)(c1cc(Br)c(O)c(Br)c1)c1cc(Br)c(O)c(Br)c1`: the AC50 in [1] is 8.19 µM (active); in assay [2], 4.97 µM (active).

Consider `CCCCCCCCOC(=O)c1cc(O)c(O)c(O)c1`, for which the AC50 is 19 µM (active) in [1], 1.14 µM (active) in assay [2] and 22.2 µM (active) in assay [3].

Turning to `C[C@]12CC[C@@H]3c4ccc(O)cc4CC[C@H]3[C@@H]1CC[C@H]2O`, the outcome in assay [1], in assay [2] and in assay [4] was inactive. For the same compound, the AC50 is 374 nM (active) and 448 nM (active) and 261 nM (active) in [2]; 0.231 µM (active) in assay [5].

Take `O=c1c(-c2ccc(O)cc2)coc2cc(O)cc(O)c12`: the compound was called inactive in [6], in [4] and in [7].

For `Cc1c2ccccc2c(C)c2c1ccc1ccccc12`, the result in [1] was inactive. In [2], the AC50 is 15.3 µM (active).

For `NCc1cccc(C2CCN(C(=O)c3ccc(C#Cc4ccccc4F)o3)CC2)c1`, the AC50 in [1] was 40.8 µM (active); in assay [2] it was 7.56 µM (active); in [4], 7.85 µM (active); in [7], 15.4 µM (active); in assay [8], 13.2 µM (active); in [3] it was 25 µM (active). Besides, in assay [5], the AC50 was 10 µM (active).

For `CCO[Si](CCCNC(N)=O)(OCC)OCC`, the outcome in assay [6] was inactive.

Take `CCCCCCCCCC(=O)O`: the result in [1] was inactive.

For `CC[C@@H]1C[C@H](N(Cc2cc(C(F)(F)F)cc(C(F)(F)F)c2)C(C)=O)c2cc(C(F)(F)F)ccc2N1C(=O)OC(C)C`, the result in assay [6] and in [2] was inactive.

As for `O=C(O)c1ccccc1C(=O)OCc1ccccc1`, in [1], the compound was called inactive.

As for `O=CCCCC=O`, the call in assay [1] and in assay [4] was inactive.

In the case of `O=C(O)Cc1cc(I)c(Oc2ccc(O)c(I)c2)c(I)c1`, the compound was classed as inactive in assay [9] and in assay [4]. Besides, the AC50 is 46.3 µM (active) in [1] and 561 nM (active) [middle of 4 runs] in assay [2].

As for `O=C1CCC(C2CCCCC2)CC1`, the compound was classed as inactive in assay [10] and in assay [4]. Further, the AC50 in assay [8] was 25 µM (active).

In the case of `CCCCCCCCOc1ccc(C(=O)c2ccccc2)c(O)c1`, the call in assay [1] was inactive.

In the case of `OC12N=C(c3ccccc3)SC1Cc1cc(Cl)ccc12` (stereo unspecified), in assay [1], the compound was called inactive.

Consider `C[C@]12CC[C@@H]3c4ccc(O)cc4CC[C@H]3[C@@H]1CCC2=O`, for which the call in [1] and in assay [7] was inactive.

As to `c1ccc2ccccc2c1`, the outcome in [6] was inactive.

Consider `CCCCOC(=O)c1ccc(O)cc1`, for which the compound was classed as inactive in assay [1], in assay [2], in [4] and in [7]. The AC50 in assay [8] was 4.2 µM (active); in assay [5], 25 µM (active).

For `CCN(CC)C(=O)c1cc(S(=O)(=O)Cc2ccccc2)c(N2CCC(c3ccccc3)CC2)cc1N(CC)CCN(C)C`, the compound was classed as inactive in assay [6]. For the same compound, the concentration at half-maximal activity (AC50) in assay [2] is 14.2 µM (active); in assay [4], 15.4 µM (active); in [8], 6.21 µM (active); in assay [5], 6.53 µM (active).

Consider `CN(C)c1ccc(C(=C2C=CC(=[N+](C)C)C=C2)c2ccc(N(C)C)cc2)cc1`, for which the AC50 in [1] is 14.7 µM (active); in assay [2], 1.87 µM (active); in [4] it was 6.47 µM (active); in assay [7], 6.51 µM (active); in assay [8], 14.8 µM (active); in [3], 7.35 µM (active). Moreover, the AC50 in assay [5] was 7.68 µM (active).

Consider `CN1C(=O)N(c2ccccc2Br)Cc2cnc(Nc3ccc4c(c3)OCC(CO)O4)nc21` (stereo unspecified), for which the call in [9] and in assay [2] was inactive.

In general, AC50 refers to the concentration at which the activity in the assay is half-maximal.
